The values that follow come from PubChem BioAssay (EPA / NIEHS).

Calls of active or inactive are those of the source. How the source made its calls: active means hit-call score of the fitted dose curve at least 0.9, where 1 is the maximum; inactive means score below 0.9.

Assay [1] can be described thus: ATG_CRE_CIS: Attagene CIS-FACTORIAL HepG2 Assay for human cAMP Responsive Element (CRE) binding protein 3 (AID 2282926). The conditions noted are these: HepG2 CRE cis-reporter, Attagene multiplexed mRNA; actives raise or lower the signal. Put shortly:
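Endogenous transcription factor activity read via CRE-regulated reporter transcripts in transfected HepG2 cells. After 24 h exposure, RNA was reverse-transcribed, amplified, fluorescently labelled and sized by capillary electrophoresis; gain or loss fitted against DMSO.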

Assay [2] concerns the target CCAAT/enhancer-binding protein beta (Homo sapiens) (UniProt P17676). As to the kind of experiment: ATG_C_EBP_CIS: Attagene CIS-FACTORIAL HepG2 Assay for human CCAAT/Enhancer Binding Protein (C/EBP) beta (AID 2282927). The following applies: HepG2 Attagene cis-factorial transcription factor reporter; actives raise or lower the signal. The procedure, abridged: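 Endogenous transcription factor activity in human liver HepG2 cells is inferred from induction of a CEBPB-linked reporter mRNA. Exposure lasts 24 h; activity is fitted in both directions relative to DMSO.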

Assay [3] in a line: ATG_CMV_CIS: Attagene CIS-FACTORIAL HepG2 Assay for human CMV (Internal Marker) (AID 2282928).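 Further: endpoint acts as a background internal control marker rather than a target.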 The conditions noted are these: HepG2 CMV promoter reporter, transcription factor profiling; actives raise or lower the signal. The procedure, abridged: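 Readout: fluorescent reporter cDNA fragments separated by capillary electrophoresis after RT-PCR and HpaI cut. Cells: HepG2 carrying transfected cis-promoter reporter constructs, dosed 24 h. Endpoint serves as background internal-marker control, fit bidirectionally versus DMSO.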

Assay [4] can be described thus: ATG_AP_1_CIS: Attagene CIS-FACTORIAL HepG2 Assay for human Activator Protein 1 (AP-1) (AID 2282931). The conditions noted are these: HepG2 Attagene cis-factorial AP-1 reporter mRNA; actives raise or lower the signal. The procedure, abridged: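 Reporter transcripts were measured 24 h after dosing by RT-PCR and capillary electrophoresis of fluorescent fragments. Cells: HepG2 carrying transfected cis-regulated reporter constructs reading endogenous factor activity. Gain or loss fitted against DMSO.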

A short description of assay [5]: ATG_AP_2_CIS: Attagene CIS-FACTORIAL HepG2 Assay for human Activator Protein 2 (AP-2) (AID 2282932). The conditions noted are these: HepG2 AP-2 cis-reporter, Attagene transcription factor profiling; actives raise or lower the signal. Put shortly: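 Transiently transfected HepG2 cells are exposed to chemical for 24 h. Reporter transcripts are then measured as fluorescence following RT-PCR and capillary separation, and gain- or loss-of-signal is fitted relative to DMSO.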

Assay [6] in a line: ATG_BRE_CIS: Attagene CIS-FACTORIAL HepG2 Assay for human Bone Morphogenetic Protein (BMP) Response Element (BRE) (AID 2282933). The conditions noted are these: HepG2 BMP response element reporter, Attagene transcription factor profiling; actives raise or lower the signal. Put shortly:
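Endogenous transcription factor activity read in transiently transfected HepG2 cells after 24 h chemical exposure. Bidirectional curve fitting against DMSO; readout is reporter transcript level by RT-PCR with capillary electrophoresis of labelled products.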

Assay [7] addresses Transcription factor E2F1 (Homo sapiens) (UniProt Q01094). Kind of assay: ATG_E2F_CIS: Attagene CIS-FACTORIAL HepG2 Assay for human E2F Transcription Factor 1 (AID 2282935). The conditions noted are these: HepG2 Attagene cis-reporter, E2F reporter RNA transcripts; actives raise or lower the signal. The procedure, abridged: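 Fluorescent RT-PCR products, digested with HpaI for 2 h at 37 C, are separated by capillary electrophoresis. Source RNA comes from transfected HepG2 cultures treated for 24 h.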

Assay [8] is described as follows: ATG_E_Box_CIS: Attagene CIS-FACTORIAL HepG2 Assay for human Enhancer Box (E-box) (AID 2282936). The following applies: HepG2 E-box cis-reporter transcription, actives raise or lower the signal. The procedure, abridged: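 Fluorescent reporter fragments separated by capillary electrophoresis gave the signal; mRNA came from HepG2 cells transfected with cis-element reporters and treated 24 h. Curves fitted bidirectionally relative to DMSO controls.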

Assay [9] can be described thus: ATG_M_61_CIS: Attagene CIS-FACTORIAL HepG2 Assay for M61 Transcription Factor (Internal Marker) (AID 2282937). The conditions noted are these: HepG2 Attagene CIS-FACTORIAL M61 internal marker reporter; actives raise or lower the signal. The procedure, abridged:
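Readout: fluorescent reporter mRNA fragments resolved by capillary electrophoresis after RT-PCR. Transiently transfected human HepG2 cells carried MRTU constructs reporting endogenous TF activity; 24 h chemical exposure; gain or loss of signal fitted relative to DMSO.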

The nature of assay [10]: ATG_EGR_CIS: Attagene CIS-FACTORIAL HepG2 Assay for human Early Growth Response 1 (EGR1) (AID 2282938). The following applies: HepG2 Attagene CIS-FACTORIAL EGR reporter mRNA; actives raise or lower the signal. The procedure, abridged: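 Read-out: fluorescent reporter-mRNA fragments resolved by capillary electrophoresis after RT-PCR, 24 h post-dose in transiently transfected HepG2. Endogenous transcription-factor activity reported via cis-element-regulated reporter units; gain or loss fitted relative to DMSO.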

The nature of assay [11]: ATG_M_19_CIS: Attagene CIS-FACTORIAL HepG2 Assay for M19 Transcription Factor (Internal Marker) (AID 2282939). The following applies: HepG2 Attagene CIS-FACTORIAL M19 internal marker reporter; actives raise or lower the signal. Put shortly:
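Internal marker readout, fitted in both directions against DMSO, from HepG2 cells carrying transfected cis-element reporter constructs; RT-PCR and capillary electrophoresis of reporter mRNA after 24 h exposure.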

Assay [12] in a line: ATG_GATA_CIS: Attagene CIS-FACTORIAL HepG2 Assay for human GATA Binding Protein (AID 2282944). The conditions noted are these: HepG2 GATA cis-element reporter, Attagene multiplex mRNA; actives raise or lower the signal. Put shortly: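 Reporter transcripts from a GATA cis-regulated unit, among multiplexed reporters in transfected HepG2 cells, were measured by RT-PCR with capillary electrophoresis after 24 h dosing. Induction or loss scored relative to DMSO.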

Assay [13] can be described thus: ATG_GLI_CIS: Attagene CIS-FACTORIAL HepG2 Assay for human Zinc Finger Protein GLI1 (AID 2282945). The following applies: HepG2, Attagene cis-factorial reporter mRNA, GLI element; actives raise or lower the signal. The procedure, abridged: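 Bidirectional curve fits relative to DMSO, using reporter mRNA levels from RT-PCR plus capillary electrophoresis. Cells were HepG2 transiently carrying cis-regulated reporter constructs, harvested 24 h after dosing.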

Assay [14] in a line: ATG_ISRE_CIS: Attagene CIS-FACTORIAL HepG2 Assay for human Interferon Regulatory Factor 1 (IRF1) binding to an Interferon-Stimulated Response Element (ISRE) (AID 2282948). The conditions noted are these: HepG2 ISRE cis-reporter (Attagene), mRNA transcription readout; actives raise or lower the signal. The procedure, abridged: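 Read-out: fluorescent RT-PCR products resolved by capillary electrophoresis, reporting endogenous transcription factor activity via ISRE-driven reporter mRNA in transfected HepG2 cells dosed for 24 h; gain or loss fitted relative to DMSO.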

A short description of assay [15]: ATG_M_32_CIS: Attagene CIS-FACTORIAL HepG2 Assay for M32 Transcription Factor (Internal Marker) (AID 2282949).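 Further: background control marker of the multiplexed CIS panel rather than a real target.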 The conditions noted are these: HepG2 Attagene cis-factorial M32 reporter, mRNA; actives raise or lower the signal. The procedure, abridged:
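Transient MRTU transfection of HepG2; 24 h compound treatment; TriZol RNA, oligo(dT) RT, reporter PCR, 6-FAM primer extension, HpaI cut, CE. Gain/loss of signal vs DMSO.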

The nature of assay [16]: ATG_MRE_CIS: Attagene CIS-FACTORIAL HepG2 Assay for human Metal Responsive Element (MRE) (AID 2282954). The conditions noted are these: HepG2 MRE cis-reporter transcription, Attagene multiplex; actives raise or lower the signal. Put shortly:
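Multiplexed cis-reporter assay in human HepG2 liver cells, 24 h incubation with test chemical. Reporter transcripts measured by RT-PCR and capillary electrophoresis; values from bidirectional curve fitting versus DMSO.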

Assay [17] deals with Paired box protein Pax-6 (Homo sapiens) (UniProt P26367). As to the kind of experiment: ATG_Pax6_CIS: Attagene CIS-FACTORIAL HepG2 Assay for human Paired Box 6 (PAX6) (AID 2282956). The following applies: HepG2 CIS-FACTORIAL PAX6 reporter transcription, RNA readout; actives raise or lower the signal. The procedure, abridged: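 Readout: reporter transcript fluorescence after RT-PCR and capillary electrophoresis. Cells: HepG2, transiently transfected with cis-regulated MRTUs. Exposure 24 h. Gain or loss of signal fitted bidirectionally relative to DMSO.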
Sequence of Paired box protein Pax-6 (Homo sapiens) (P26367 whole entry, looked up): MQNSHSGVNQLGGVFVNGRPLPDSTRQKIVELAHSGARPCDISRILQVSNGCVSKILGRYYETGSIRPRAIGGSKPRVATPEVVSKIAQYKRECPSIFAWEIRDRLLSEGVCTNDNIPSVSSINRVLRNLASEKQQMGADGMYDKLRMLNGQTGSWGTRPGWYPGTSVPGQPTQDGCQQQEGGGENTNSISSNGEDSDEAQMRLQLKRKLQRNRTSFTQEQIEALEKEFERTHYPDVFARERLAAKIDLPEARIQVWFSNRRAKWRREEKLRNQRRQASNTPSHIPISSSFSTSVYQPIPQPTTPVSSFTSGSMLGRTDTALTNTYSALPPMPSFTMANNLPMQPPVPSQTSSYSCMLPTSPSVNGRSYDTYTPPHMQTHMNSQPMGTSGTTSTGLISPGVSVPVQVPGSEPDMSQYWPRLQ

The nature of assay [18]: ATG_PXRE_CIS: Attagene CIS-FACTORIAL HepG2 Assay for human Pregnane X Receptor Element (PXRE) (AID 2282957). The conditions noted are these: HepG2 Attagene CIS-FACTORIAL PXRE reporter, mRNA; actives raise or lower the signal. The procedure, abridged:
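Reporter transcripts under endogenous PXR-responsive cis-regulation quantified from total RNA of transfected HepG2 cells 24 h post-dosing, via RT-PCR with fluorescent primer extension and capillary electrophoresis. Gain or loss of signal fitted against DMSO baseline.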

Assay [19] addresses Transcription factor Sp1 (Homo sapiens) (UniProt P08047). As to the kind of experiment: ATG_Sp1_CIS: Attagene CIS-FACTORIAL HepG2 Assay for human Specificity Protein 1 (Sp1) (AID 2282961). The following applies: HepG2 Sp1 cis-reporter transcription, actives raise or lower the signal. The procedure, abridged: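 Read-out: fluorescence of 6-FAM-labeled, HpaI-digested RT-PCR products separated by capillary electrophoresis. HepG2 cells carried transfected cis-element reporter units and were exposed to chemicals for 24 h; gain or loss of signal fitted relative to DMSO.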

Assay [20] deals with Signal transducer and activator of transcription 3 (Homo sapiens) (UniProt P40763). Kind of assay: ATG_STAT3_CIS: Attagene CIS-FACTORIAL HepG2 Assay for human Signal Transducer and Activator of Transcription 3 (STAT3) (AID 2282963). The following applies: HepG2, Attagene cis-factorial STAT3 reporter transcription; actives raise or lower the signal. The procedure, abridged: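 Cis-factorial format: endogenous transcription factors in HepG2 drive transfected reporter units. After 24 h treatment, reporter RNA was reverse-transcribed, amplified, FAM-labelled and HpaI-digested before CE analysis; activity scored in both directions against DMSO.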
Sequence of Signal transducer and activator of transcription 3 (Homo sapiens) (P40763 whole entry, looked up): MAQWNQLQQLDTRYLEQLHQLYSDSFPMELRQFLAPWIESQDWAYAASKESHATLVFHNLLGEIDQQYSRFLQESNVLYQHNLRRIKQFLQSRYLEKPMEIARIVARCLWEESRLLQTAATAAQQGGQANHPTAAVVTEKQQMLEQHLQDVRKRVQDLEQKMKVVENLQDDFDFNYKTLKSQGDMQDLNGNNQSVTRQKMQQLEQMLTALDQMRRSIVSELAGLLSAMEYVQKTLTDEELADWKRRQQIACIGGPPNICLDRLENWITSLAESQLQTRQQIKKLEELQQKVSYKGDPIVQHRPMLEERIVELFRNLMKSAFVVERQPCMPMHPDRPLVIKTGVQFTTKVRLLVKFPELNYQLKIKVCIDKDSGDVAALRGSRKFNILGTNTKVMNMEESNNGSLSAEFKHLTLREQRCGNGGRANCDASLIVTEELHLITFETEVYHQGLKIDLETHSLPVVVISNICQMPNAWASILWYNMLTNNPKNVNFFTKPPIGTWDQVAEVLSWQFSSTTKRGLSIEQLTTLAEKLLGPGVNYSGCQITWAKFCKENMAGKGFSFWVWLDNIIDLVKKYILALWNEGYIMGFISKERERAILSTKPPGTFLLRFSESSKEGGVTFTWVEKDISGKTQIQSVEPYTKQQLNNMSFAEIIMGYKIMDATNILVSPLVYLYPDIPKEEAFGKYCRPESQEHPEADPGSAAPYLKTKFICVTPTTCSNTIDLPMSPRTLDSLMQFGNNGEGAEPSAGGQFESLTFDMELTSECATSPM

Sequence of Transcription factor Sp1 (Homo sapiens) (P08047 whole entry, looked up): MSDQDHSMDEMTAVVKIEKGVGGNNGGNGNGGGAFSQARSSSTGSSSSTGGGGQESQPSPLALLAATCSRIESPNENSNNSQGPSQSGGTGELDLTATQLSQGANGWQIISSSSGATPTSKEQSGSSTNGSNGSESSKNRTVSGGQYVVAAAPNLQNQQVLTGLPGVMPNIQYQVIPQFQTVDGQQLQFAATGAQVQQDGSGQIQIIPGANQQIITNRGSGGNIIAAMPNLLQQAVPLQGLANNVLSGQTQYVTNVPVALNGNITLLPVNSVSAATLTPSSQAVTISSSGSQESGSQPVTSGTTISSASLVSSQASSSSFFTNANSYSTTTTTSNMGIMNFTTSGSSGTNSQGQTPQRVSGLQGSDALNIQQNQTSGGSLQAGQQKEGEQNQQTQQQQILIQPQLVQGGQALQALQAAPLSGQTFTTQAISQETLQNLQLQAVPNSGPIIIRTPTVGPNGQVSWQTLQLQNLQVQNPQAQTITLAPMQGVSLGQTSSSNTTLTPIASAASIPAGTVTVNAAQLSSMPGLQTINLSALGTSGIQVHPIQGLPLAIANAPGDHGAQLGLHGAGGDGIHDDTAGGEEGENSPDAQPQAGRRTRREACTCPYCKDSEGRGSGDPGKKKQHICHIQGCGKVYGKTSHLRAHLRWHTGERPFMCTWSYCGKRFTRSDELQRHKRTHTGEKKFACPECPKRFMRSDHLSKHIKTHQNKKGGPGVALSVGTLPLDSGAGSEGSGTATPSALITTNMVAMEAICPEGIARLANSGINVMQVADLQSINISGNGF
Sequence of Transcription factor E2F1 (Homo sapiens) (Q01094 whole entry, looked up): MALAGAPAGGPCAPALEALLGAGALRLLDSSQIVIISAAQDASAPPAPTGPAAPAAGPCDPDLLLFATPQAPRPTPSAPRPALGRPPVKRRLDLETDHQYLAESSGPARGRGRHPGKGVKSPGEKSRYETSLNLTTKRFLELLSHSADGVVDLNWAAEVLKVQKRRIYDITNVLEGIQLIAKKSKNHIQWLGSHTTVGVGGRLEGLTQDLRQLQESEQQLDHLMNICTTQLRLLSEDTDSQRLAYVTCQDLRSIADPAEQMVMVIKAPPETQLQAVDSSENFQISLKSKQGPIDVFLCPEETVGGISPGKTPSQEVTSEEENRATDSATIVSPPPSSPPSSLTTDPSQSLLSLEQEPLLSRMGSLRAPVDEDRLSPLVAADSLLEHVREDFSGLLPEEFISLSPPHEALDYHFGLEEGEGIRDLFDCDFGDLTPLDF
Sequence of CCAAT/enhancer-binding protein beta (Homo sapiens) (P17676 whole entry, looked up): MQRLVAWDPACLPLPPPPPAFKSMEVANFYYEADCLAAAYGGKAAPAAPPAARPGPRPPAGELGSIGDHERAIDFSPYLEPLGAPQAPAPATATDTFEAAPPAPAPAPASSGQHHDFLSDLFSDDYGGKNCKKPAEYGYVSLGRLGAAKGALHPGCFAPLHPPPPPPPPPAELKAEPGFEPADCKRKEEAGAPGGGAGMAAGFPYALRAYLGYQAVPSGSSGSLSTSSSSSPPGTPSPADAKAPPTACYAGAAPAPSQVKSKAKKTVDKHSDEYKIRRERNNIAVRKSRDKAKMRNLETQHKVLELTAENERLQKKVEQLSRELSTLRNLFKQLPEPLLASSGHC

Consider `NC(=O)c1ccc(N)cc1`, for which the outcome in assay [1], in assay [2], in assay [3], in assay [4], in assay [5] and in assay [6] was inactive. The molecule was called inactive in [7], in [8], in assay [9], in [10], in [11] and in assay [12]. In addition, the outcome in [13], in [14], in assay [15], in assay [16], in assay [17] and in assay [18] was inactive. In addition, the call in assay [19] and in assay [20] was inactive.

As for `CC(C)(Oc1ccc(Cl)cc1)C(=O)O`, the molecule was called inactive in [1], in [2], in assay [3], in [4], in assay [5] and in assay [6]. The molecule was called inactive in [7], in [8], in [9], in assay [10], in [11] and in assay [12]. Moreover, the outcome in assay [13], in [14], in [15], in [16], in assay [17] and in [18] was inactive. Moreover, the result in assay [19] and in assay [20] was inactive.

Turning to `C[Si](C)(C)O[Si](C)(C)O[Si](C)(C)C`, the result in [1], in assay [2], in assay [3], in [4], in assay [5] and in assay [6] was inactive. The result in [7], in [8], in assay [9], in assay [10], in assay [11] and in assay [12] was inactive. Besides, the outcome in assay [13], in assay [14], in assay [15], in [16], in [17] and in [18] was inactive. Besides, the call in assay [19] and in assay [20] was inactive.

For `CCc1cc(C(N)=S)ccn1`, the molecule was classed as inactive in assay [1], in assay [2], in assay [3], in assay [4], in [5] and in [6]. Besides, the outcome in assay [7], in [8], in [9], in assay [10], in [11] and in assay [12] was inactive. Besides, the molecule was called inactive in [13], in [14], in assay [15], in [16], in [17] and in assay [19]. The outcome in assay [20] was inactive. For the same molecule, in assay [18], the half-maximal activity concentration (AC50) (usually the midpoint of the concentration-response curve, whichever way the signal moves) was 157 µM (active).

`O=C1NC(=O)[C@@H]2CC=CC[C@H]12`: the outcome in assay [1], in assay [2], in assay [3], in [4], in assay [5] and in assay [6] was inactive. Also, the call in assay [7], in assay [8], in assay [9], in [10], in assay [11] and in assay [12] was inactive. Moreover, the call in assay [13], in [14], in [15], in assay [16], in assay [17] and in assay [18] was inactive. Also, the outcome in [19] and in [20] was inactive.

Turning to `Clc1ccccn1`, the result in assay [1], in assay [2], in assay [3], in [4], in assay [5] and in [6] was inactive. The molecule was called inactive in [7], in assay [8], in [9], in [10], in assay [11] and in assay [12]. The result in assay [13], in assay [14], in assay [15], in assay [16], in [17] and in assay [18] was inactive. For the same molecule, the molecule was classed as inactive in assay [19] and in [20].

On to `CCCCCC1CCCC(=O)O1` (stereo not given), for which the result in [1], in assay [2], in assay [3], in [4], in assay [5] and in [6] was inactive. Besides, the molecule was called inactive in assay [7], in [8], in [9], in assay [10], in [11] and in assay [12]. For the same molecule, the molecule was called inactive in assay [13], in [14], in assay [15], in assay [16], in [17] and in assay [19]. For the same molecule, in [20], the outcome was inactive. In addition, the AC50 in assay [18] is 44.5 µM (active).
